Assay outcomes (PubChem BioAssay)
An excerpt weighted towards active compounds, which were near 1.5% of everything screened.
CASP6 VEID inh: inhibitors of human caspase-6; purified caspase-6, Z-VEID-R110 cleavage fluorescence; P55212; 0.53% of 350,000 active; inhibition, % at 12.5 µM;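 active means mean inhibition across replicates at least about 35%, with every replicate also reaching that limit, limit read from the data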
NSD2 inh: inhibitors of human histone methyltransferase NSD2 | O96028 | NSD2 peptide methylation, AlphaScreen, 120 min | inhibition, % at 12.5 µM | 0.54% of 310,000 active | AID 743445; in the data active means inhibition above about 50%
Target sequence (O96028 whole entry, looked up): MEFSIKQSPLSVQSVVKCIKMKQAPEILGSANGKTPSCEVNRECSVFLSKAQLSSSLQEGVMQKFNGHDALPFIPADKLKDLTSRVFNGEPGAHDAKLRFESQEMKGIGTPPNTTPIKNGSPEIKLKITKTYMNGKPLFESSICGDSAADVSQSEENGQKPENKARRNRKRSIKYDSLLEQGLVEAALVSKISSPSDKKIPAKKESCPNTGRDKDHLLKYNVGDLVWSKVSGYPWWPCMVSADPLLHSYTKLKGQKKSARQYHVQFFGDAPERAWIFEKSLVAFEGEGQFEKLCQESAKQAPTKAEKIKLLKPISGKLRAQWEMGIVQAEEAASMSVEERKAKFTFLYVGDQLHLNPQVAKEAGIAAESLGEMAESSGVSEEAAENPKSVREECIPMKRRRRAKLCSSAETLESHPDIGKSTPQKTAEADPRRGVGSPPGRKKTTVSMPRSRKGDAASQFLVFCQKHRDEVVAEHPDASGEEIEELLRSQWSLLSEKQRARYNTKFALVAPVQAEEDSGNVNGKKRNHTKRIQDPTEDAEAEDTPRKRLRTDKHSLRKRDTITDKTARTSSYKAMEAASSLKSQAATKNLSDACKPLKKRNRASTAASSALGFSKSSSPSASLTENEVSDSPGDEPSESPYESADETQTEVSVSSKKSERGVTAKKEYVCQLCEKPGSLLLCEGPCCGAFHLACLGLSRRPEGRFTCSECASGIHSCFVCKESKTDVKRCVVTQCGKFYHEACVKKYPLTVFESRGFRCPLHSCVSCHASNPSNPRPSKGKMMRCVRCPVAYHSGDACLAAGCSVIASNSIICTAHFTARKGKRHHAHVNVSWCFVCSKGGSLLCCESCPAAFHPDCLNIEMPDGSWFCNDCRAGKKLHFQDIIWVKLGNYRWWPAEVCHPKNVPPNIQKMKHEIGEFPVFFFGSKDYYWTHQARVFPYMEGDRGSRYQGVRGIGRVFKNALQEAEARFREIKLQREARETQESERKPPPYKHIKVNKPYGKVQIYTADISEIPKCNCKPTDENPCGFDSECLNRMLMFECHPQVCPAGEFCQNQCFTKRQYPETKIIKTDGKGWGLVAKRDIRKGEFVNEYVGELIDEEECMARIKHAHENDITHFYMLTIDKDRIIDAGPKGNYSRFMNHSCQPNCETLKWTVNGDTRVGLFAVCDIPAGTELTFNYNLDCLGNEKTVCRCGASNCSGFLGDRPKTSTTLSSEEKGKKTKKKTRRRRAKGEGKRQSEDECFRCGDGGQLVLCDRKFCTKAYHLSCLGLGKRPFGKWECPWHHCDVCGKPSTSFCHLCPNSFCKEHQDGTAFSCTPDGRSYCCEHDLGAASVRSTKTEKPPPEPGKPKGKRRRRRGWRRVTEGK
AF4-AF9 inh: inhibitors of human MLL-AF4/AF9 interaction. AlphaScreen, biotin-AF4 peptide binding to FLAG-AF9. inhibition, % at 10 µM. 0.47% of 350,000 active. AID 651704;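 active means every replicate reaching a set inhibition limit, whatever the replicate mean, cut at about 25% in these data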
miR-122 sensor: inhibitors of miR-122 in Huh7 cells | AID 602342 | Huh7 miR-122 Renilla luciferase sensor, 48 h; neutral wells = 0, positive control = 100 | activation (reporter increase), % at 12.5 µM | 0.3% of 340,000 active;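 active means mean replicate activation score at least 90 and every replicate individually at or above 90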;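 further: higher luciferase means less miR-122 activity so hits act as miR-122 inhibitors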
RAD52 inh: inhibitors of human RAD52 DNA annealing; P43351; recombinant RAD52 DNA annealing, FRET fluorescence; inhibition, % at 18.7 µM; 0.46% of 360,000 active; AID 651710;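 active means every replicate showing at least 50% inhibition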
Of the large screens only hits and unclear results are named; the others gave an inactive call; ! = not active in a repeat; [ ] = remark or other dose.

Cc1ccc(NC(=O)CN2C(=O)S/C(=C\c3cc(C)n(-c4cccc(C(=O)O)c4)c3C)C2=O)cc1	CASP6 VEID inh 39.3 (no result: miR-122 sensor)
O=C(Nc1ccc2c(c1)OCO2)N[C@@H]1CC[C@@H](CCNC(=O)C2CCC2)O[C@H]1CO	none (no result: NSD2 inh)
COc1ccccc1CN1C[C@@H]2N[C@H](C1)C2c1ccc(/C=C/c2ccccc2)cc1 (some centres not stated)	AF4-AF9 inh 29.9, RAD52 inh 68.0 (no result: NSD2 inh, miR-122 sensor)
CCCCCC(O)C=CC1C(O)CC(O)C1CC=CCCCC(=O)O (configuration not stated)	none
Fc1cccc(Cn2cc(C(=S)N3CCCCC3)c3ccccc32)c1	none (no result: CASP6 VEID inh, AF4-AF9 inh, RAD52 inh)
C[C@H]1CN([C@@H](C)CO)C(=O)Cc2cc(NC(=O)CCCN(C)C)ccc2O[C@H]1CN(C)Cc1ccc(Oc2ccccc2)cc1	none (no result: NSD2 inh)
COc1cccc(-c2ccc3c(c2)O[C@H](CN(C)C)[C@@H](C)CN([C@H](C)CO)S3(=O)=O)c1	none (no result: NSD2 inh)
Cc1cc(-c2cc(C)c(N)cc2C)c(C)cc1N	none
COc1ccc(OC)c(S(=O)(=O)Nc2ccc(C)c(C)c2)c1	none (no result: CASP6 VEID inh, AF4-AF9 inh, RAD52 inh)
COc1ccc(CNC(=O)C(c2ccc(C)o2)N(Cc2cccs2)C(=O)Cc2cccs2)cc1 (configuration not stated)	miR-122 sensor 158 (no result: CASP6 VEID inh, AF4-AF9 inh, RAD52 inh)
CN(C)c1ccc(N=Nc2ccc(S(N)(=O)=O)cc2)cc1	none
COc1cc(/C=C(\C(=O)O)c2ccc(S(=O)(=O)N3CCCC3)s2)ccc1OCCC(C)C	CASP6 VEID inh 44.6
Cc1ccc(NC(=O)COc2ccc(Br)cc2CO)cc1	miR-122 sensor 284 (no result: CASP6 VEID inh, AF4-AF9 inh, RAD52 inh)
O=[N+]([O-])c1cc(S(=O)(=O)Nc2ccc(Cl)cc2)ccc1N/N=C/c1ccncc1	miR-122 sensor 279
COc1ccccc1NS(=O)(=O)c1ccc2ccccc2c1	none
Cc1ccc(S(=O)(=O)N(C)C[C@H]2Oc3ccc(NC(=O)CCCCCC(=O)Nc4ccccc4N)cc3C(=O)N([C@H](C)CO)C[C@@H]2C)cc1	none (no result: NSD2 inh, miR-122 sensor)
Oc1cc2c(cc1C(c1ccc(Cl)c(Cl)c1)N1CCCC1)OCO2 (configuration not stated)	AF4-AF9 inh 27 (no result: miR-122 sensor)
COc1ccc(S(=O)(=O)N(C)C)cc1NCC(=O)Nc1ccc(C)c(F)c1	none (no result: CASP6 VEID inh, AF4-AF9 inh, miR-122 sensor, RAD52 inh)
Nc1nc(-c2cc(O)ccc2[N+](=O)[O-])cc(-c2ccccc2)c1[N+](=O)[O-]	CASP6 VEID inh 47
CCCCCCCCCCOC(=O)Cn1c(COc2ccccc2OC)[n+](C)c2ccccc21	RAD52 inh 75.1 (no result: miR-122 sensor)
C=CCC(NCc1ccccc1)c1ccc(Cl)cc1 (configuration not stated)	CASP6 VEID inh 54
Cc1ccc(S(=O)(=O)Nc2cccc3c2O[C@@H](CN(C)Cc2ccc(C(=O)O)cc2)[C@@H](C)CN([C@@H](C)CO)C3=O)cc1	none (no result: NSD2 inh)
O=C1NC(=O)/C(=C/c2ccc(-c3cc(C(=O)O)ccc3Cl)o2)S1	none (no result: miR-122 sensor)
C[C@@H]1CN([C@@H](C)CO)C(=O)c2cccc(NC(=O)C3CCOCC3)c2O[C@@H]1CN(C)Cc1ccncc1	AF4-AF9 inh 44 (no result: NSD2 inh)
O=C(C1CCCCC1)N1C[C@@H]2N[C@H](C1)C2c1ccc(-c2ccccc2F)cc1 (some centres not stated)	RAD52 inh 57.1! (no result: NSD2 inh, miR-122 sensor)
CC(=O)/C=C1/SC(CC(=O)O)C(=O)N1c1ccccc1 (configuration not stated)	NSD2 inh 115 (no result: CASP6 VEID inh, AF4-AF9 inh, RAD52 inh)
O=C(COC(=O)c1ccccc1F)NC1CCCC1	none
CC1=NN(c2ccccc2)C(=O)/C1=C/c1ccc(-c2ccc(C)c(C(=O)O)c2)o1	none (no result: miR-122 sensor)
C[C@H]1CN([C@@H](C)CO)C(=O)c2cc(NC(=O)Cn3cnnn3)ccc2O[C@@H]1CN(C)Cc1ccc(Oc2ccccc2)cc1	none (no result: NSD2 inh)
COc1cc2c(cc1OC)C(=O)C(c1ccc3c(c1)OCO3)CC2 (configuration not stated)	none (no result: CASP6 VEID inh)
COc1cc(/C=C(\C#N)C(=O)c2ccc(O)c(O)c2)cc(I)c1O	CASP6 VEID inh 63 (no result: NSD2 inh)
OC[C@H]1O[C@@H](n2cnc3c(Nc4ccccc4)ncnc32)[C@H](O)[C@@H]1O	none (no result: NSD2 inh)
Cc1noc(C)c1NC(=O)N(C)C[C@@H]1Oc2c(NC(=O)NC(C)C)cccc2C(=O)N([C@H](C)CO)C[C@@H]1C	none (no result: NSD2 inh)
O=C(O)c1ccc(N=N/C(=N\Nc2ccc(C(=O)O)cc2)c2ccccc2)cc1	none (no result: NSD2 inh)
COc1ccc(NC(=O)Nc2ccc3c(c2)C(=O)N([C@H](C)CO)C[C@@H](C)[C@@H](CN(C)S(=O)(=O)c2ccc(OC)cc2)O3)cc1	miR-122 sensor 101[16.7 µM] (no result: NSD2 inh)
O=C(C[C@@H]1C=C[C@H](NC(=O)c2ccccc2)[C@H](CO)O1)NCc1ccc(Oc2ccccc2)cc1	none (no result: NSD2 inh)
CC1=C(C(=O)OC(C)C)C(c2ccc(N(C)C)cc2)C2=C(CC(C)(C)CC2=O)N1 (configuration not stated)	miR-122 sensor 150 (no result: CASP6 VEID inh, AF4-AF9 inh, RAD52 inh)
Fc1cccc(Cn2cc(C(=S)N3CCOCC3)c3ccccc32)c1	miR-122 sensor 176
O=C(C[C@H]1C[C@@H]2c3cc(NC(=O)NC4CCCC4)ccc3O[C@@H]2[C@H](CO)O1)NCc1ccc(Cl)cc1	none (no result: NSD2 inh)
C[C@H](CO)N1C[C@H](C)[C@@H](CN(C)Cc2ccc(Oc3ccccc3)cc2)Oc2c(NC(=O)c3ccncc3)cccc2C1=O	AF4-AF9 inh 25!, miR-122 sensor 111[16.7 µM] (no result: NSD2 inh)
C[C@@H]1CN([C@H](C)CO)S(=O)(=O)c2ccc(C#C[C@@H](C)O)cc2O[C@H]1CN(C)C(=O)c1ccccc1	none (no result: NSD2 inh)
Cc1cccc(C)c1NC(=O)c1cc(S(=O)(=O)N2CCC3(CC2)OCCO3)ccc1F	CASP6 VEID inh 65
CCc1ccc(-c2cc(C)no2)cc1S(=O)(=O)NCCc1ccc(OC)c(OC)c1	miR-122 sensor 131.5
C[C@H](CO)N1C[C@H](C)[C@@H](CN(C)CC2CCCCC2)Oc2ccc(NC(=O)Nc3ccc4c(c3)OCO4)cc2CC1=O	AF4-AF9 inh 26 (no result: NSD2 inh)
CCc1nnc(NC(=O)CSc2sc3c(O)cc(=O)[nH]c3c2C#N)s1	CASP6 VEID inh 65 (no result: NSD2 inh)
CCCCN(C(=O)COC(=O)c1ccc(C)s1)c1c(N)n(CCC)c(=O)[nH]c1=O	none (no result: miR-122 sensor)
C[C@@H]1CN([C@@H](C)CO)C(=O)c2cc(C3=CCCCC3)cnc2O[C@H]1CN(C)C(=O)c1ccc2c(c1)OCO2	none (no result: NSD2 inh)
Cc1ccc(S(=O)(=O)Nc2cccc3c2O[C@@H](CN(C)Cc2ccc(Cl)c(Cl)c2)[C@H](C)CN([C@H](C)CO)C3=O)cc1	miR-122 sensor 110[16.7 µM] (no result: NSD2 inh)
COc1ccc(OCCNS(=O)(=O)c2ccc3oc4ccccc4c3c2)cc1	none (no result: CASP6 VEID inh, AF4-AF9 inh, RAD52 inh)
